Measurements published in PubChem BioAssay (NCI).
This is part of a sample that, as a whole, favours compounds with a hit. Of some 83,000 tested, about 20% had one in any assay.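 For each line, cells grew in 96-well plates with the test compound present at a single concentration for 48 hours.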 Values without a mark were called inactive. Activity calls are given as the source filed them. How the source made its calls: active means growth percent below 10; inactive means the rest.

Legend:
Assay in all cases: NCI-60 one-dose screen, 48 h (100 = growth as untreated, 0 = no growth, -100 = all killed)
T-47D breast = details: 10 µM
BT-549 breast = details: 10 µM
MDA-MB-435 melanoma = details: 10 µM
SW-620 colon = details: 10 µM
MCF7 breast = details: 10 µM unless noted
HCT-116 colon = details: 10 µM
HCC-2998 colon = details: 10 µM
KM12 colon = details: 10 µM

SMILES	growth (T-47D breast)	growth (BT-549 breast)	growth (MDA-MB-435 melanoma)	growth (SW-620 colon)	growth (MCF7 breast)	growth (HCT-116 colon)	growth (HCC-2998 colon)	growth (KM12 colon)
CCO/C=C1\SC(=S)N(c2cccc(C)c2)C1=O	93.2%	114%	103%	103%	90.5%	109%	106%	103%
CCC/C=C(/C(C)=O)C(=O)OCC	107%	112%	108%	106%	114%	109%	7.66% (active)	102%
CCCOC(=O)C(O)c1ccccc1 (stereo not drawn)	104%	103%	111%	102%	98.3%	97.8%	110%	101%
Cc1ccncc1C(N)=O	84.5%	111%	118%	98.4%	96%	94.5%	124%	90.1%
CC(=O)Oc1ccc(Br)cc1C(=O)O	97.6%	97.7%	104%	107%	94.3%	95.4%	100%	115%
N#CCc1ccc([N+](=O)[O-])cc1	98.6%	102%	114%	94.5%	89.8%	109%	101%	109%
Nc1ccc(N)c([N+](=O)[O-])c1	91.3%	96.9%	109%	97.7%	101%	99.6%	106%	104%
CC(C)=NNc1ccc([N+](=O)[O-])cc1[N+](=O)[O-]	64.9%	90.9%	84.2%	85.7%	93.7%	82.5%	87%	86.4%
COc1cc2cc(c1Cl)N(C)C(=O)C[C@H](OC(=O)[C@H](C)N(C)C(C)=O)[C@]1(C)O[C@H]1[C@H](C)[C@@H]1C[C@@](O)(NC(=O)O1)[C@H](OC)C=C/C=C(\C)C2	74.6%	-21% (active)	-53.3% (active)	26.5%	14.2%	-18.6% (active)	-32% (active)	-42.3% (active)
C#CC(C(C)C)N(CCO)CCCC (stereo not drawn)	100%	112%	98.6%	107%	93.9%	104%	111%	109%
C/C(=N\O)C1(O)CCCCC1	72.7%	102%	108%	101%	50.7%	101%	109%	94.6%
CC(=O)c1c[nH]c2ccccc12	97.6%	104%	97.5%	105%	100%	97.8%	108%	120%
O=C(CCl)N1CCN(C/C=C/c2ccccc2)CC1	83.8%	94%	85%	90.3%	62.1%	68.5%	125%	112%
COc1cc(CCN=Cc2ccccc2O)c([N+](=O)[O-])cc1OC	97.9%	91.2%	110%	104%	104%	95%	101%	107%
O=c1c2ccccc2c(Br)c(Br)c2ccccc12	53.5%	82.4%	77.6%	29.8%	101%	17.8%	103%	105%
Cc1c(O)cccc1O	98.2%	77.1%	94.9%	99.5%	104%	103%	102%	118%
CNC(=O)c1ccccc1CC1(O)c2ccccc2Oc2ccccc21	49.4%	65%	-51.3% (active)	29.2%	25.6%	32.4%	80.9%	34.5%
CCOC(=O)C1=C(Nc2ccc(Br)cc2)C(=O)N(CC)C1	107%	86.9%	101%	100%	105%	95.9%	101%	101%

SMILES	growth (T-47D breast)	growth (BT-549 breast)	growth (MDA-MB-435 melanoma)	growth (SW-620 colon)	growth (MCF7 breast)	growth (HCT-116 colon)	growth (HCC-2998 colon)	growth (KM12 colon)
CCCCC(=O)c1ccc(OC)cc1	110%	102%	98.7%	101%	97.6%	101%	116%	104%
COc1cc(CN)ccc1O	94.5%	95%	99.5%	103%	83.7%	103%	86.3%	104%
Cc1cc(C)cc(NCCC#N)c1	107%	123%	111%	102%	101%	106%	109%	107%
COc1ccc(Oc2c(I)cc(CC(NC(C)=O)C(=O)O)cc2I)cc1 (stereo not drawn)	74%	65.1%	85.1%	104%	89.2%	79.6%	88%	113%
Cc1ccc(S(=O)(=O)O)c(C)c1	92.5%	109%	107%	98.8%	95.3%	101%	107%	109%
CCN=c1cc2sc3cc(NCC)c(C)cc3nc-2cc1C	-1.96% (active)	36.4%	-35.1% (active)	0.622% (active)	-11.5% (active)	7.17% (active)	30.7%	-1.68% (active)
CCOC(=O)C/C(C)=N\O	98.3%	97.1%	107%	101%	101%	103%	101%	104%
O=c1cc(-c2ccccc2)oc2c1ccc1ccccc12	72%	97.6%	88.6%	99.2%	67.3%	85.5%	98.8%	98.8%
CC(=O)/C(Cc1ccccc1)=N/O	89.8%	90.8%	103%	98.4%	94.5%	87.4%	111%	105%
O=c1[nH]cc(Cl)cc1O	70.5%	90.6%	76.4%	98.6%	91.2%	94.3%	96.9%	57.7%
O=C(O)CCCc1ccccc1	101%	105%	98.9%	111%	104%	104%	107%	114%
O=C(Nc1ccccc1C(=O)NCC1CC1)c1cccs1	106%	99.9%	105%	109%	106%	93.7%	103%	107%
COC(=O)c1ccccc1N(C)C	93.5%	103%	108%	107%	97.1%	98.4%	113%	107%
Cc1ccc(/C(C#N)=C/c2ccc3c(c2)OCO3)cc1	64.1%	87.1%	-11.1% (active)	32%	49.7%	72.8%	74.3%	26.1%
S=c1sc2ccccc2n1CN1CCCCC1	100%	90.3%	104%	90%	115%	102%	116%	98.4%
CN(C)c1ccc(CNC(C(=O)c2ccccc2)c2ccccc2)cc1 (stereo not drawn)	98.9%	98%	107%	101%	107%	50.8%	106%	98.6%
Nc1ccc(CC(=O)O)c(N)c1	117%	105%	97.6%	100%	99.3%	103%	104%	93.5%
Clc1ccc(-c2nnc(-c3cccc4ccccc34)o2)cc1	53.4%	104%	96%	93%	32.2%	93.9%	104%	102%
